Results from paper PMC4336329 (PLoS ONE, 2015).
Hit rate of the full screen: of about 310,000 compounds, about 14,000 (4.5%) showed an effect of 50% or more. Effects have a minus sign here. This is one part of a sample in which strong results are shown more often than they occur.

Target: human ether-à-go-go-related gene (hERG) potassium channel (human, UniProt Q12809)
Assay: primary screen, population patch clamp on CHO cells stably expressing hERG; higher = less effect of the substance
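Note: peak tail current of the secondary pulse compared with the same well before compound.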

Chain of human ether-à-go-go-related gene (hERG) potassium channel (Q12809 whole entry, looked up): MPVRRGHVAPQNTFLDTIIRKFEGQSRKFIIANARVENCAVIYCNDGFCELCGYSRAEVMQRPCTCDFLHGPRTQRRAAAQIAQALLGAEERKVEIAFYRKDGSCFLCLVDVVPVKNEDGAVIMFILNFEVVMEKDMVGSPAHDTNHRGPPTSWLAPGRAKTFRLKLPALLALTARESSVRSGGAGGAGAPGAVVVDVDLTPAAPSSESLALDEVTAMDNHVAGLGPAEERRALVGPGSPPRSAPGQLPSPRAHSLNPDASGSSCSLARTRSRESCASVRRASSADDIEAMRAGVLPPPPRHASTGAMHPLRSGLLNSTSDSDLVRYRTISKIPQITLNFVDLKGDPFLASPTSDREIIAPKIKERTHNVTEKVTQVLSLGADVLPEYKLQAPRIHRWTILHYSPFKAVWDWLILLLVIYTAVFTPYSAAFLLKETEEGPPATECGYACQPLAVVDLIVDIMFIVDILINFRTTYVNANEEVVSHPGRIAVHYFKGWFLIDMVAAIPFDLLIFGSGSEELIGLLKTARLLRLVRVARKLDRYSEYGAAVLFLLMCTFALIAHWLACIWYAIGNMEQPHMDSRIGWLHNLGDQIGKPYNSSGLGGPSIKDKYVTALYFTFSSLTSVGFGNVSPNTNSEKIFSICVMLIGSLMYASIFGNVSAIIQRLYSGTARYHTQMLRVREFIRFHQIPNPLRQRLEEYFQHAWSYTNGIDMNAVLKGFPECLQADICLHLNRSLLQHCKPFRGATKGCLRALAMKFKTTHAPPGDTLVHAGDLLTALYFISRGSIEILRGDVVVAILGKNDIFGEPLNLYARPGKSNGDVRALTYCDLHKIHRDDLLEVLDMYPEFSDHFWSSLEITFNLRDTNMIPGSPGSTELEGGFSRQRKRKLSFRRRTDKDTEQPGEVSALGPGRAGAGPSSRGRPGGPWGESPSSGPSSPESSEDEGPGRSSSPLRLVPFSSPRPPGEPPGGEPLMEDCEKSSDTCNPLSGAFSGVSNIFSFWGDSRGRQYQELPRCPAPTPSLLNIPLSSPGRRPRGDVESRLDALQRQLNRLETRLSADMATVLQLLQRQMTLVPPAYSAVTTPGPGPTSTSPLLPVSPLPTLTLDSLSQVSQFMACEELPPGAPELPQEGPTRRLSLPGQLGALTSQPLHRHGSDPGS

Compound	hERG current change (%, negative = inhibition) at 10uM [%]
O=C(NCCCNc1ccc([N+](=O)[O-])cc1Cl)c1ccccc1F	-4.03
COc1ccc2[nH]cc(C(=O)CN3CCN(C4CCCCC4)CC3)c2c1	-54.8
CCOC(=O)c1ccc(-n2ccnc2)c(NC(=O)c2ccc(Cl)cc2)c1	-66.2
O=C(NC1CCCCC1)c1cc2ccccc2cc1O	-12.7
Cc1ccsc1CNn1cnnc1SCc1ccc(Cl)cc1	13
COc1cccc(CN2CCNC(=O)C2CC(=O)NCCc2ccccn2)c1 (centres unmarked)	9.8
COc1cc(CNC23CC4CC(CC(C4)C2)C3)ccc1OCc1ccccc1.Cl	-64
O=C(CCNS(=O)(=O)c1ccccc1)Nc1ccccc1	17.8
O=C(Nc1ncn[nH]1)c1ccc(S(=O)(=O)N2CCOCC2)cc1	-5.88
COc1ccc(N(C(=O)Cn2nnc(-c3ccccc3F)n2)C(C(=O)NCC2CCCO2)c2ccc(Cl)cc2)cc1 (centres unmarked)	22.6
CCOC(=O)N1CCN(c2cc3nccnc3cc2F)CC1	-12.5
CC(NS(=O)(=O)c1ccc(OCC(=O)Nc2cccc([N+](=O)[O-])c2)cc1)c1ccccc1 (centres unmarked)	3.21
O=C(N=C1SC2CS(=O)(=O)CC2N1c1ccc(F)cc1F)C1CC1 (centres unmarked)	2.47
CCOC(=O)c1c(N)sc(C(O)(C(F)(F)F)C(F)(F)F)c1-c1ccc(Cl)cc1	-4.79
Cc1ccccc1-c1nnc(CS(=O)(=O)c2ccccc2)o1	-19.2
COc1ccc(CNC(=O)COC(=O)c2ccco2)cc1	28.3
O=C(CCn1c(=O)[nH]c2ccccc2c1=O)Nc1ccccc1	16.4
COc1ccc(C2c3ccc(O)cc3Oc3ncn(CCN4CCOCC4)c(=N)c32)cc1OC (centres unmarked)	-11.8
c1cncc(-c2ccnc3ncnn23)c1	-4.79
CC(=O)NC(=O)COC(=O)/C=C/c1c(C)nn(Cc2c(Cl)cccc2Cl)c1Cl	-2.82
CCOC(=O)c1c(NC(=O)CSc2nnnn2-c2ccccc2OCC)sc2c1CC(C)(C)NC2(C)C	-71.2
Cc1c(C(=O)N(Cc2ccncc2)CC2CCCO2)oc2c(F)cccc12 (centres unmarked)	-27.1
COc1ccc(CSCCc2n[nH]c(=S)n2-c2ccccc2)cc1	20.1
CCOC(=O)c1cc(-c2ccc(OC)cc2)nn1-c1ccc(C(=O)O)cc1	16.3
CCN1CCN(c2nnc(-c3ccc(F)cc3)c3ccccc23)CC1	-48.4
CCOC(=O)C1(CCc2ccccc2)CCN(C(=O)c2cccc(C)n2)CC1	-11.4
CCN(CC)S(=O)(=O)c1ccc(N2CCN(CCOc3ccc(OC)cc3)CC2)nc1	-46.8

Compound	hERG current change (%, negative = inhibition) at 10uM [%]
O=C(Nc1ccccc1C(=O)OCC(=O)N1CCc2ccccc2C1)c1ccco1	-30.9
CCOc1ccc(C(=O)N2CCC3(CC2)NCCc2[nH]cnc23)cc1	-70.1
CN(C)CCCN1C(=O)c2cccc3c(Br)ccc(c23)C1=O	-66.4
Cn1c(=O)oc2cc(S(=O)(=O)NCCC(=O)NCCc3ccccc3)ccc21	1.29
Cn1c(SCc2c(Cl)cccc2Cl)nnc1-c1ccc2nonc2c1	-55.1
CN(CC(=O)N1CCN(c2ccccn2)CC1)S(=O)(=O)c1ccccc1	-12.8
Cc1ccc(Oc2nnc(-c3ccccc3)c3ccccc23)cc1	-2.98
O=C(Nc1cccc(S(=O)(=O)N2CCCC2)c1)c1ccncc1	-46.5
N=c1c(S(=O)(=O)c2ccc(Cl)cc2)cc2c(=O)n3ccccc3nc2n1CCN1CCOCC1	-46.4
O=C(Nc1ccc(Cl)cc1)c1cccc(S(=O)(=O)Nc2ccccn2)c1	-6.23
CN1CCc2nc3sc(C#N)c(N)c3c(-c3cccs3)c2C1	-56.8
CCOc1cc2[nH]c(=S)n(CCCN3CCOCC3)c(=O)c2cc1OCC	-18.5
COc1ccc(C2SCC(=O)Nc3c2c(C)nn3-c2ccccc2)cc1 (centres unmarked)	-7.35
CCOC(=O)[C@H]1[C@H]2COc3ccc(C)cc3[C@@H]2N2C(=O)CN(CC3CCCO3)C(=O)[C@@]12C (some centres unmarked)	7.72
O=C(Nc1cc(S(=O)(=O)N2CCOCC2)ccc1N1CCCC1)C1CC1	-0.0868
COc1cc(SC)ccc1C(=O)N1CCCCCC1	17.3
COCCN=c1scc(-c2cccs2)n1/N=C/c1ccc(O)c(O)c1O	6.24
O=C(O)Cc1csc(-c2cccc(F)c2)n1	19.1
Cc1ccc(N(CC(=O)N/N=C/c2cccs2)S(C)(=O)=O)cc1	-3.64
COc1ccc2cc(C(=O)NCc3ccccc3CN3CCCC3)ccc2c1	-68.2
CCOC(=O)N1CCN(C(=O)/C(=C/c2ccccc2OC)NC(=O)c2ccccc2)CC1	-37.9
COc1cc(/C=N/NC(=O)COc2ccc(-n3cnnn3)cc2)ccc1OCC(N)=O	17.3
COc1cc2cc(C(=O)N3CCN(c4ccccc4OC)CC3)[nH]c2cc1OC	24.5
CCc1ccccc1Nc1nc(N)nc(COC(=O)CCS(=O)(=O)c2ccccc2)n1	-10.5
CCOc1ccc(NS(=O)(=O)c2ccc(C(=O)N3CCN(C(C)=O)CC3)cc2)cc1	26.6
C=CCCC(=O)Nc1nc(C)c(-c2csc(Nc3ccccc3OC)n2)s1	3.6
